Inconclusive results are not listed. The source made the active and inactive calls. How the source made its calls, unless noted: active means hit-call score of the fitted dose curve at least 0.9, where 1 is the maximum; inconclusive means response in the unintended direction; inactive means score below 0.9.
What was measured:
[1] = BSK_4H_Eotaxin3: BioMAP Diversity Plus: 4H Assay for Eotaxin 3 Biomarker Activity (AID 2283000; active means hit-call score of the fitted dose curve at least 0.9, where 1 is the maximum; inactive means score below 0.9); settings: primary human endothelial cells (HUVEC); actives raise or lower the signal
Procedure, shortened: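 Endothelial primary cells (human umbilical vein) exposed to compound for 24 h. ELISA detection of Eotaxin-3.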

[2] = read-out: Intercellular Adhesion Molecule 1 (ICAM1), ICAM1 (gene 3383); assay: BSK_3C_ICAM1: BioMAP Diversity Plus: 3C Assay for Intercellular Adhesion Molecule 1 (ICAM1) Biomarker Activity (AID 2283003; active means hit-call score of the fitted dose curve at least 0.9, where 1 is the maximum; inactive means score below 0.9); settings: primary human endothelial cells (HUVEC); actives raise or lower the signal
Procedure, shortened: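 HUVEC primary cells stimulated under 3C conditions; ICAM1 measured by ELISA 24 h after compound dosing. Curves fitted bidirectionally against the DMSO baseline. Overt cytotoxicity checked by SRB staining of parallel cultures.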

[3] = BSK_3C_Proliferation: Cell Proliferation Assessment in the BioMAP Diversity Plus: 3C Assay (AID 2283006; active means hit-call score of the fitted dose curve at least 0.9, where 1 is the maximum; inactive means score below 0.9;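 on AC50: potency may reflect either rise or fall in cell number versus DMSO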); settings: primary human endothelial cells (HUVEC)
Procedure, shortened: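 Subconfluent HUVEC (3C system) cultured with chemical; relative cell number read at 48 h by sulforhodamine B total-protein staining (0.1% SRB after 10% TCA fixation, 560 nm). Bidirectional fit relative to DMSO.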

[4] = molecular target: Nuclear receptor subfamily 1 group I member 2 (Homo sapiens) (UniProt O75469); assay: ATG_PXR_TRANS: Attagene TRANS-FACTORIAL HepG2 Assay for human Pregnane X Receptor (PXR) (AID 2283008)
Procedure, shortened: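 Fluorescence intensity of FAM-labelled, HpaI-digested reporter amplicons, separated by capillary electrophoresis, quantifies induction. HepG2 cells with PXR-Gal4 trans-reporter system were exposed 24 h; DMSO defines baseline.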

[5] = molecular target: human RAR-related Orphan Receptor gamma (RORg), RORC (gene 6097) (UniProt P51449); assay: ATG_RORg_TRANS: Attagene TRANS-FACTORIAL HepG2 Assay for human RAR-related Orphan Receptor gamma (RORg) (AID 2283011)
Procedure, shortened: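 Activity is scored as increase in GAL4-UAS reporter mRNA over DMSO, detected by fluorescent RT-PCR and capillary electrophoresis in HepG2 cells transiently expressing a RORg-Gal4 chimera, 24 h after dosing.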

[6] = molecular target: Retinoic acid receptor RXR-alpha (Homo sapiens) (UniProt P19793); assay: ATG_RXRa_TRANS: Attagene TRANS-FACTORIAL HepG2 Assay for human Retinoid X Receptor alpha (RXRa) (AID 2283012)
Procedure, shortened: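 HepG2 cells transiently transfected with GAL4-UAS reporter units and chimeric RXRa-Gal4 protein, treated 24 h. Reporter mRNA measured by RT-PCR, fluorescent labelling, HpaI digestion and capillary electrophoresis. Induction fitted against DMSO.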

[7] = molecular target: human Retinoid X Receptor beta (RXRb), RXRB (gene 6257) (UniProt P28702); assay: ATG_RXRb_TRANS: Attagene TRANS-FACTORIAL HepG2 Assay for human Retinoid X Receptor beta (RXRb) (AID 2283013)
Procedure, shortened: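 HepG2 cells were transiently transfected with multiplexed GAL4-UAS reporters and a chimeric RXRb-Gal4 construct, then exposed for 24 h. Reporter mRNA was quantified by RT-PCR, FAM labeling, HpaI digestion and capillary electrophoresis; gain of signal was scored against DMSO.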

[8] = molecular target: human Thyroid Receptor alpha (THRa1), THRA (gene 7067) (UniProt P10827); assay: ATG_THRa1_TRANS: Attagene TRANS-FACTORIAL HepG2 Assay for human Thyroid Receptor alpha (THRa1) (AID 2283014)
Procedure, shortened: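 First, HepG2 cells receive multiple GAL4-UAS reporter units and the chimeric receptor. They are then dosed for 24 h, after which RNA is reverse-transcribed, amplified, labelled, HpaI-cut and sized by capillary electrophoresis; gain relative to DMSO is scored.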

[9] = read-out: E-selectin (Homo sapiens) (UniProt P16581); assay: BSK_3C_Eselectin: BioMAP Diversity Plus: 3C Assay for Eselectin Biomarker Activity (AID 2283015; active means hit-call score of the fitted dose curve at least 0.9, where 1 is the maximum; inactive means score below 0.9); settings: primary human endothelial cells (HUVEC); actives raise or lower the signal
Procedure, shortened: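 Human vascular endothelium from umbilical vein is exposed to test chemicals for 24 h. E-selectin levels are read by ELISA and compared with DMSO controls.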

[10] = read-out: Interleukin-1 alpha (IL1a), IL1A (gene 3552); assay: BSK_BE3C_IL1a: BioMAP Diversity Plus: BE3C Assay for Interleukin-1 alpha (IL1a) Biomarker Activity (AID 2283016; active means hit-call score of the fitted dose curve at least 0.9, where 1 is the maximum; inactive means score below 0.9); settings: primary human bronchial epithelial cells; actives raise or lower the signal
Procedure, shortened: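 Human primary bronchial epithelial cells, 24 h chemical exposure; IL-1a quantified by ELISA, fitted bidirectionally against DMSO. Cytotoxicity assessed in parallel by SRB total-protein staining at the time of measurement.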

[11] = read-out: Monocyte Chemoattractant Protein-1 (MCP1), CCL2 (gene 6347); assay: BSK_3C_MCP1: BioMAP Diversity Plus: 3C Assay for Monocyte Chemoattractant Protein-1 (MCP1) Biomarker Activity (AID 2283017; active means hit-call score of the fitted dose curve at least 0.9, where 1 is the maximum; inactive means score below 0.9); settings: primary human endothelial cells (HUVEC); actives raise or lower the signal
Procedure, shortened: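 Endothelial cells from human umbilical vein are dosed with chemical, cultured 24 h, then assayed for MCP-1 by ELISA; both increases and decreases are modelled against DMSO controls.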

[12] = read-out: Monocyte Chemoattractant Protein-1 (MCP1), CCL2 (gene 6347); assay: BSK_4H_MCP1: BioMAP Diversity Plus: 4H Assay for Monocyte Chemoattractant Protein-1 (MCP1) Biomarker Activity (AID 2283018; active means hit-call score of the fitted dose curve at least 0.9, where 1 is the maximum; inactive means score below 0.9); settings: primary human endothelial cells (HUVEC); actives raise or lower the signal
Procedure, shortened: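 Human umbilical vein endothelial cells (4H system) exposed to chemicals for 24 h in 96-well format. MCP-1 measured by ELISA; bidirectional fitting against DMSO, with SRB total-protein staining in parallel cultures for cytotoxicity.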

[13] = read-out: Human Leukocyte Antigen - DR isotype (HLADR), HLA-DRA (gene 3122); assay: BSK_3C_HLADR: BioMAP Diversity Plus: 3C Assay for Human Leukocyte Antigen - DR isotype (HLADR) Biomarker Activity (AID 2283019; active means hit-call score of the fitted dose curve at least 0.9, where 1 is the maximum; inactive means score below 0.9); settings: primary human endothelial cells (HUVEC); actives raise or lower the signal
Procedure, shortened: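 Endothelial cells from human umbilical vein are treated with test chemical; after 24 h, HLA-DR levels are measured by ELISA. Data are fitted in both directions using DMSO as the baseline.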

[14] = molecular target: human Peroxisome Proliferator-activated Receptor alpha (PPARa), PPARA (gene 5465) (UniProt Q07869); assay: ATG_PPARa_TRANS: Attagene TRANS-FACTORIAL HepG2 Assay for human Peroxisome Proliferator-activated Receptor alpha (PPARa) (AID 2283001)
Procedure, shortened: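 Read-out is fluorescence of reporter cDNA fragments resolved by capillary electrophoresis after RT-PCR. Human HepG2 liver cells carried transfected PPARa-Gal4 chimera and GAL4-UAS reporter units, treated 24 h; activity scored as increase over DMSO.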

[15] = molecular target: human Peroxisome Proliferator-activated Receptor delta (PPARd), PPARD (gene 5467) (UniProt Q03181); assay: ATG_PPARd_TRANS: Attagene TRANS-FACTORIAL HepG2 Assay for human Peroxisome Proliferator-activated Receptor delta (PPARd) (AID 2283002)
Procedure, shortened: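 Cell-based TRANS reporter: HepG2, transient MRTU transfection, 24 h exposure. Readout = reporter mRNA (RT-PCR/CE, 6-FAM). Gain-of-signal fit vs DMSO control.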

[16] = molecular target: human Retinoic Acid Receptor beta (RARb), RARB (gene 5915) (UniProt P10826); assay: ATG_RARb_TRANS: Attagene TRANS-FACTORIAL HepG2 Assay for human Retinoic Acid Receptor beta (AID 2283004)
Procedure, shortened: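 HepG2, transient MRTU transfection, NR–Gal4 chimera, 24 h treatment; RT-PCR plus CE fluorescence detection of reporter mRNA; gain of signal vs DMSO.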

[17] = molecular target: Retinoic acid receptor alpha (Homo sapiens) (UniProt P10276); assay: ATG_RARa_TRANS: Attagene TRANS-FACTORIAL HepG2 Assay for human Retinoic Acid Receptor alpha (RARa) (AID 2283005)
Procedure, shortened: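 Reporter transcripts, measured by RT-PCR with fluorescent labeling and capillary electrophoresis after 24 h dosing, reflect activity of an exogenous human RARa–GAL4 fusion in transiently transfected HepG2. Fitted for increase relative to DMSO.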

[18] = molecular target: human RAR-related Orphan Receptor beta (RORb), RORB (gene 6096) (UniProt Q92753); assay: ATG_RORb_TRANS: Attagene TRANS-FACTORIAL HepG2 Assay for human RAR-related Orphan Receptor beta (RORb) (AID 2283010)
Procedure, shortened: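 HepG2 cells transiently transfected with GAL4-UAS reporter units expressing chimeric NR-Gal4 protein; reporter mRNA measured 24 h after dosing by RT-PCR, 6-FAM labelling and capillary electrophoresis. Gain-of-signal fitted relative to DMSO baseline.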

[19] = molecular target: Peroxisome proliferator-activated receptor gamma (Homo sapiens) (UniProt P37231); assay: ATG_PPARg_TRANS: Attagene TRANS-FACTORIAL HepG2 Assay for human Peroxisome Proliferator-activated Receptor-gamma (PPARg) (AID 2283007)
Procedure, shortened: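 Read-out: reporter mRNA induction, detected by fluorescence after RT-PCR and capillary electrophoresis. Transiently transfected human HepG2 liver cells carrying a chimeric NR-Gal4 construct were dosed for 24 h; activity was fitted upward relative to DMSO.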

[20] = molecular target: human Retinoic Acid Receptor gamma (RARg), RARG (gene 5916) (UniProt P13631); assay: ATG_RARg_TRANS: Attagene TRANS-FACTORIAL HepG2 Assay for human Retinoic Acid Receptor gamma (RARg) (AID 2283009)
Procedure, shortened: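 HepG2 transiently transfected with GAL4-UAS reporter units and chimeric NR-Gal4 constructs; 24 h compound exposure. Reporter mRNA quantified by RT-PCR, FAM labeling, HpaI digestion and capillary electrophoresis; gain-of-signal versus DMSO.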

Measured: AC50

human RAR-related Orphan Receptor beta (RORb), RORB (gene 6096), sequence (Q92753 whole entry, looked up, the tested form may be a part): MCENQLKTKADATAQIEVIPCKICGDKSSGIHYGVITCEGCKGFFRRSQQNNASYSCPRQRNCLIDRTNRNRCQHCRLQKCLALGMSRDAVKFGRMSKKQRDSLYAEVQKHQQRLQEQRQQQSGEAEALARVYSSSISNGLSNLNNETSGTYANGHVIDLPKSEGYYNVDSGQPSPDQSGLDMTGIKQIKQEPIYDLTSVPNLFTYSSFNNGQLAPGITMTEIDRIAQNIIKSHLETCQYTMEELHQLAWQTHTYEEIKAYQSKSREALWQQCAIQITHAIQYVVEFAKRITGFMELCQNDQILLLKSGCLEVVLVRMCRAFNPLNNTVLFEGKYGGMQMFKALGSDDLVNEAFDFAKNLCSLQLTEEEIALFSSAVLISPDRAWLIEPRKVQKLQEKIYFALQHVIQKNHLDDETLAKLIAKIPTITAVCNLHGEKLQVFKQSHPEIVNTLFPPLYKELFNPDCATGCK
Peroxisome proliferator-activated receptor gamma (Homo sapiens), sequence (P37231 whole entry, looked up, the tested form may be a part): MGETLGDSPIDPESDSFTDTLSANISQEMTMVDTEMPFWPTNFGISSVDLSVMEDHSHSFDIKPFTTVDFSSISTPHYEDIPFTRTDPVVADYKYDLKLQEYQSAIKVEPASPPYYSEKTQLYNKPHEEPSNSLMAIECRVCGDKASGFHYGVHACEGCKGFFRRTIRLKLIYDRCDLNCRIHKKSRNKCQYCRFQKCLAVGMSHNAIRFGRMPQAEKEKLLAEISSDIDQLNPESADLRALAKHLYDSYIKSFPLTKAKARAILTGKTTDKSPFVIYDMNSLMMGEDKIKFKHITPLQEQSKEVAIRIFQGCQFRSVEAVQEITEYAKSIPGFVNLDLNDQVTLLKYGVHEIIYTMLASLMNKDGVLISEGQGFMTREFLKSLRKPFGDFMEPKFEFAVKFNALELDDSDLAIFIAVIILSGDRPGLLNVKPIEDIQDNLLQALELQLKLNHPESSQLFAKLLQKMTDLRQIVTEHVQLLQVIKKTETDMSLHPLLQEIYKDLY
Nuclear receptor subfamily 1 group I member 2 (Homo sapiens), sequence (O75469 whole entry, looked up, the tested form may be a part): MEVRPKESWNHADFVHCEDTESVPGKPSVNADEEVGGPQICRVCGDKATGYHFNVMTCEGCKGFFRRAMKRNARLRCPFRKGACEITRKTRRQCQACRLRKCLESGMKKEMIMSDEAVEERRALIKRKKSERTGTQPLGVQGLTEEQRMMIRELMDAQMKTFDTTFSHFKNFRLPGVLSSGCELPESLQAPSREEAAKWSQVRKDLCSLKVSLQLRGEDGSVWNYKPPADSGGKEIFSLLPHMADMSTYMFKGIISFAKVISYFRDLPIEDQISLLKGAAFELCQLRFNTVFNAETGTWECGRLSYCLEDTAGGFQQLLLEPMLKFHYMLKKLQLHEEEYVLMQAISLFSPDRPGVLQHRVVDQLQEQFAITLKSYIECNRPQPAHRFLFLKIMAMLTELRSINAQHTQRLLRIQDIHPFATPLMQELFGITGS
human Thyroid Receptor alpha (THRa1), THRA (gene 7067), sequence (P10827 whole entry, looked up, the tested form may be a part): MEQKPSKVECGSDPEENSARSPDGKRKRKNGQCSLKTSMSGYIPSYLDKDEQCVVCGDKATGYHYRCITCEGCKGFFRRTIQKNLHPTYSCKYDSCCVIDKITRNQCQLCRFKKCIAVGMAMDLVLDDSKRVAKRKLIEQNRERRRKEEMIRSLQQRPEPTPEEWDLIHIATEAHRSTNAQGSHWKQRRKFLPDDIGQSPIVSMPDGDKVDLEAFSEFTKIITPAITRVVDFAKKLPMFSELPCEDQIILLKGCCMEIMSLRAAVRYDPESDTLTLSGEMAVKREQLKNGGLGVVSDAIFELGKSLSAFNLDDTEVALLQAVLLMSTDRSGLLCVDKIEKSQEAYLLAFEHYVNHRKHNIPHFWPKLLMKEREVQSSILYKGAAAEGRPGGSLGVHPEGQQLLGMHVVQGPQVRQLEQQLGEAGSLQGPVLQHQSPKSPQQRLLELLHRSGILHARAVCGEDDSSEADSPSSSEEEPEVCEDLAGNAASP
human Peroxisome Proliferator-activated Receptor delta (PPARd), PPARD (gene 5467), sequence (Q03181 whole entry, looked up): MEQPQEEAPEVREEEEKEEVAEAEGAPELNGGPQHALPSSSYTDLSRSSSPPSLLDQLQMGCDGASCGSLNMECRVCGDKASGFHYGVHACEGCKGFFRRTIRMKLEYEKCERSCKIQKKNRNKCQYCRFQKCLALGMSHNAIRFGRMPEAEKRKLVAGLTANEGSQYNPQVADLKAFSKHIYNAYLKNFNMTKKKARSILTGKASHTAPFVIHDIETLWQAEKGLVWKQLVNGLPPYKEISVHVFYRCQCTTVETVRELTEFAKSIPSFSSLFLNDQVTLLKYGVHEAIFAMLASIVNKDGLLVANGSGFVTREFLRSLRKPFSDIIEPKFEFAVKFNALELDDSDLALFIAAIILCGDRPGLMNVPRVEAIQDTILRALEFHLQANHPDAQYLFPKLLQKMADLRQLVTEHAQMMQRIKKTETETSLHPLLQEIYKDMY
human Peroxisome Proliferator-activated Receptor alpha (PPARa), PPARA (gene 5465), sequence (Q07869 whole entry, looked up, the tested form may be a part): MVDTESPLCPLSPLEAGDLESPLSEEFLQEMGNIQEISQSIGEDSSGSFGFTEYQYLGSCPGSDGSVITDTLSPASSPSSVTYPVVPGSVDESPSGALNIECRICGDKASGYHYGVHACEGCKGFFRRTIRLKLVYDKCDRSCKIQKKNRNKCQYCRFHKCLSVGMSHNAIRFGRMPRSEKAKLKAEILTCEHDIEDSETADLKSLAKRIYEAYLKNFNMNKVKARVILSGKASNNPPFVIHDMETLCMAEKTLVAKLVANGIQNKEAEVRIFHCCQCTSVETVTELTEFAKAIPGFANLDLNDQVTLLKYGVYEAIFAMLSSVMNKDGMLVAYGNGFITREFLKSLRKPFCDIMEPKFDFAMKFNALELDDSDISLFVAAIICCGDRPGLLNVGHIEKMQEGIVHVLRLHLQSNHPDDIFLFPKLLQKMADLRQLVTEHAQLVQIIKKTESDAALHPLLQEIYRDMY
Retinoic acid receptor RXR-alpha (Homo sapiens), sequence (P19793 whole entry, looked up, the tested form may be a part): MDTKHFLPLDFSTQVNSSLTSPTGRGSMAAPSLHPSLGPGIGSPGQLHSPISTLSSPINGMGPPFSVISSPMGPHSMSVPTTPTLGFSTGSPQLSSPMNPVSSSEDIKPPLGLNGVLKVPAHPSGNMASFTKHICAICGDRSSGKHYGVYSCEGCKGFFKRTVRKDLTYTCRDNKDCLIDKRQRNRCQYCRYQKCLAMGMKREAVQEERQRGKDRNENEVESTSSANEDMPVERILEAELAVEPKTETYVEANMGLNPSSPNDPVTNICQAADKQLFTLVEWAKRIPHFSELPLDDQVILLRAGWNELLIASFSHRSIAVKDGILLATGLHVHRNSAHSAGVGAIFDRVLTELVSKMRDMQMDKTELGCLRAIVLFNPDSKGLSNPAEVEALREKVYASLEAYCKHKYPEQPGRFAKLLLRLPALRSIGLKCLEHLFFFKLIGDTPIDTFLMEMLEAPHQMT
human RAR-related Orphan Receptor gamma (RORg), RORC (gene 6097), sequence (P51449 whole entry, looked up, the tested form may be a part): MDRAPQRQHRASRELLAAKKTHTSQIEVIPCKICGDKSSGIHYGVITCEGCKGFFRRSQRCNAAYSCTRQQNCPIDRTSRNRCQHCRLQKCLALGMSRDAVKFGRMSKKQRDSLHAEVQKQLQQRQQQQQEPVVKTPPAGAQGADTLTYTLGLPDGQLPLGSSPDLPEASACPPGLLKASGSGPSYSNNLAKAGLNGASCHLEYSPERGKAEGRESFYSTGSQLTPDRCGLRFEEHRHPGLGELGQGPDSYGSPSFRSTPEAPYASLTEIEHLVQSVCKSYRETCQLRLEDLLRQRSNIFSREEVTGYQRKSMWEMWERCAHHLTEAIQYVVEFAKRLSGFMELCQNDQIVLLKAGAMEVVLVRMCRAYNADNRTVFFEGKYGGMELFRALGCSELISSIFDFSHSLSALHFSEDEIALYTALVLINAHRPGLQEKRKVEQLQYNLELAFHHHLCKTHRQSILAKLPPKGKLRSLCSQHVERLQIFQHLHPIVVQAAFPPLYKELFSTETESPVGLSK
human Retinoid X Receptor beta (RXRb), RXRB (gene 6257), sequence (P28702 whole entry, looked up, the tested form may be a part): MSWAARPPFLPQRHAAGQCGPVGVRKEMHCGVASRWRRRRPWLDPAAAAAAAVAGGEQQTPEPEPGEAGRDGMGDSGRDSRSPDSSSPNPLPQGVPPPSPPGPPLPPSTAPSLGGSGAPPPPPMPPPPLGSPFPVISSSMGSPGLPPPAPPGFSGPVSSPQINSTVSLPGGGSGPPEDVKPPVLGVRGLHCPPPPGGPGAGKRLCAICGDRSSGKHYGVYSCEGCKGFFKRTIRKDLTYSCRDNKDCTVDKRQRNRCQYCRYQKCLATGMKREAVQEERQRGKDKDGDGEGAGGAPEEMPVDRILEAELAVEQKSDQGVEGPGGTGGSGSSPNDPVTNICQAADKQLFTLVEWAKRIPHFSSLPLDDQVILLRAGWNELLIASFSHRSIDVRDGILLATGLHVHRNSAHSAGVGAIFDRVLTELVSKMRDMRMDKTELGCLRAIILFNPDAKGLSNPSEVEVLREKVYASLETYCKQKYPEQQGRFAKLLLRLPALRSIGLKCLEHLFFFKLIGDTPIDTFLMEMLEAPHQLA
Retinoic acid receptor alpha (Homo sapiens), sequence (P10276 whole entry, looked up, the tested form may be a part): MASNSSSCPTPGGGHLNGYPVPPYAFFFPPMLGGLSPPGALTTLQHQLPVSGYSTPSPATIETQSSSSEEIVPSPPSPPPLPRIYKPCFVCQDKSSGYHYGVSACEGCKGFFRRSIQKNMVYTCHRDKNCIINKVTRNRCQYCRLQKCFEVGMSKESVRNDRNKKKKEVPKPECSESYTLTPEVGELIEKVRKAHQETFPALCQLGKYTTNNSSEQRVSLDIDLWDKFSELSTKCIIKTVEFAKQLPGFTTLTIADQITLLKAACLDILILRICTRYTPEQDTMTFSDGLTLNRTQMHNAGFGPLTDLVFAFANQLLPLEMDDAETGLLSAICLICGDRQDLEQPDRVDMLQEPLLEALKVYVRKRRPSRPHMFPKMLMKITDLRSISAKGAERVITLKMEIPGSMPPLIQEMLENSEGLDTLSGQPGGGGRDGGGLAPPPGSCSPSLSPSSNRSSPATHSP

C=C1CC/C=C(\C)CC[C@@H]2[C@@H]1CC2(C)C
inactive: [5] | [6] | [8] | [10]
active: [1] 28.8 µM | [2] 35 µM | [3] 30 µM | [4] 19.8 µM | [7] 19.4 µM | [9] 27.4 µM | [11] 31.5 µM | [12] 29.1 µM | [13] 28.7 µM

CC(C)Cc1ccccc1
inactive: [14] | [15] | [16] | [17] | [4] | [18] | [5] | [6] | [7]

CCCC(O)C(CC)CO (centres undefined)
inactive: [14] | [15]

CCCCCCOc1ccc(O)cc1
active: [19] 27.6 µM | [4] 15 µM
inactive: [14] | [15] | [20]

O=C(O)C1=NN(c2ccc(S(=O)(=O)O)cc2)C(=O)C1
inactive: [14] | [15] | [19]

CCCCOCC(C)OCC(C)O (centres undefined)
inactive: [14] | [15] | [19] | [4] | [18] | [5] | [8]

C=C(C)C(=O)OCCC(F)(F)C(F)(F)C(F)(F)C(F)(F)C(F)(F)C(F)(F)C(F)(F)C(F)(F)F
inactive: [1] | [2] | [3] | [10] | [11] | [12] | [13]

CC(C)(C)C1CCC(O)CC1 (centres undefined)
inactive: [14] | [15] | [19] | [4] | [18] | [6] | [7] | [8]

NC(N)=NC(N)=NCCc1ccccc1
inactive: [14] | [15] | [17] | [19] | [4] | [20] | [5] | [8]

COC(=O)C(C)Oc1ccc(Oc2ncc(C(F)(F)F)cc2Cl)cc1 (centres undefined)
active: [19] 48.9 µM | [4] 40.6 µM
inactive: [14] | [15] | [18] | [6] | [7]

Reference: PubChem BioAssay (EPA / NIEHS)
